In publication PMC5700166:
Numbering of substitutions follows the chain as printed.

Assays:
Assay in all cases: protein-binding microarray (PBM); PBM: ~300 nM protein, 6 mM HEPES pH 7.8, 80 mM KCl, 0.5 mM EDTA, 0.5 mM EGTA, 6% glycerol, 35 ng/ul poly-dIdC, 1% milk, 1 h, room temperature; Ap Aiptasia and Nv Nematostella (sea anemones) / Co Capsaspora / Aq Amphimedon (sponge) / Dm Drosophila / Hu human; RHD is the Rel homology domain; high values mean tight binding
Settings in all cases: dsDNA, one strand shown
GST-Ap-NF-kB RHD = molecular target: T1, GST-Ap-NF-kB RHD (Exaiptasia pallida (Aiptasia), UniProt A0A913YAJ5 2-422)
T1 sequence: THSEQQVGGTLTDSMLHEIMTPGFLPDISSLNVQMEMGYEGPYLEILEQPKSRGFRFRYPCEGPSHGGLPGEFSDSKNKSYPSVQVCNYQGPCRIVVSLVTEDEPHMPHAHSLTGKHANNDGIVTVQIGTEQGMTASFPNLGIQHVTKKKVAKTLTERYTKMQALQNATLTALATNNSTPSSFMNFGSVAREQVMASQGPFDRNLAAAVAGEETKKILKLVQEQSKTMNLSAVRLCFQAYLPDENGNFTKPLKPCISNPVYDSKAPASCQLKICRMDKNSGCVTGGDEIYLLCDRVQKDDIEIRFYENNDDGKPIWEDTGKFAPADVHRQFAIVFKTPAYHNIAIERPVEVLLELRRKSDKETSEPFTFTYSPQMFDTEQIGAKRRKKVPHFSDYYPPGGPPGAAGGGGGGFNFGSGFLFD

[1] = molecular target: T2, GST-Nv-NF-kB (Cys allele) (Nematostella vectensis, UniProt E5G601 2-411)
T2 sequence: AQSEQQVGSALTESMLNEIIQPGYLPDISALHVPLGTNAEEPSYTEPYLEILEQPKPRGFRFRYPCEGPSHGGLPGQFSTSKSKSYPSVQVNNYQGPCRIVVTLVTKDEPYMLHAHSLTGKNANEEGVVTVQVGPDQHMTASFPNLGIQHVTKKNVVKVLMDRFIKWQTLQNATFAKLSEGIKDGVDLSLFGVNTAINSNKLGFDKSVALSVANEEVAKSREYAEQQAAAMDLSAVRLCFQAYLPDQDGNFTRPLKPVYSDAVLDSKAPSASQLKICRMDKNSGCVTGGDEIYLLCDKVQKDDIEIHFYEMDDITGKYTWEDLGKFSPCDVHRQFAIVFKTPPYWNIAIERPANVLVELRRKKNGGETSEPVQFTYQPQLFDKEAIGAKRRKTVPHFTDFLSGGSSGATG

[2] = molecular target: T3, GST-Nv-NF-kB (Ser allele) (Nematostella vectensis, UniProt A7UNT2 2-411)
T3 sequence: T2 sequence with Q21R, C66S, S207N, E215Q, V217A, E225K, A268E, D399E

GST-Co-NF-kB = molecular target: T4, GST-Co-NF-kB (Capsaspora owczarzaki, UniProt F1ARL5 200-546)
T4 sequence: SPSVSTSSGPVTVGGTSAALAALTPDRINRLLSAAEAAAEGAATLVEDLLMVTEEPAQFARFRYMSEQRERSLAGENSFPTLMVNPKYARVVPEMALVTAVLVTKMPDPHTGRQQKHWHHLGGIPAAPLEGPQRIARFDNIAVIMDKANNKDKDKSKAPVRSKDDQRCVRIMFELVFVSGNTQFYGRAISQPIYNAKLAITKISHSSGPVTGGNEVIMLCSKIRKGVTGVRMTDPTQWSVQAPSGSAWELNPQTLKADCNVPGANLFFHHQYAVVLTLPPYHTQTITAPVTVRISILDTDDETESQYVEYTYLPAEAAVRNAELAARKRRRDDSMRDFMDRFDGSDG

GST-Dm-Relish = molecular target: T5, GST-Dm-Relish (Drosophila melanogaster, UniProt Q94527 99-473)
T5 sequence: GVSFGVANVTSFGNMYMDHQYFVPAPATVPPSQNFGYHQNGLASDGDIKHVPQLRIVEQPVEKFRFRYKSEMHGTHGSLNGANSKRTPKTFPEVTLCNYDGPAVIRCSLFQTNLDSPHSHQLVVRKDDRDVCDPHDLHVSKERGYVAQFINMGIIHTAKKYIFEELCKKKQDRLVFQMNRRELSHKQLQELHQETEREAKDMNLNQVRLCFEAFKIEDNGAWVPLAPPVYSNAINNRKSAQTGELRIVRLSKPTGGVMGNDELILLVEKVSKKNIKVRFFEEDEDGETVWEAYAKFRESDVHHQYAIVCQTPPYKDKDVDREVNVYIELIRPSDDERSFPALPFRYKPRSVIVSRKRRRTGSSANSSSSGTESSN

GST-Aq-NF-kB = molecular target: T6, GST-Aq-NF-kB (Amphimedon queenslandica, UniProt A9Y5G7 2-389)
T6 sequence: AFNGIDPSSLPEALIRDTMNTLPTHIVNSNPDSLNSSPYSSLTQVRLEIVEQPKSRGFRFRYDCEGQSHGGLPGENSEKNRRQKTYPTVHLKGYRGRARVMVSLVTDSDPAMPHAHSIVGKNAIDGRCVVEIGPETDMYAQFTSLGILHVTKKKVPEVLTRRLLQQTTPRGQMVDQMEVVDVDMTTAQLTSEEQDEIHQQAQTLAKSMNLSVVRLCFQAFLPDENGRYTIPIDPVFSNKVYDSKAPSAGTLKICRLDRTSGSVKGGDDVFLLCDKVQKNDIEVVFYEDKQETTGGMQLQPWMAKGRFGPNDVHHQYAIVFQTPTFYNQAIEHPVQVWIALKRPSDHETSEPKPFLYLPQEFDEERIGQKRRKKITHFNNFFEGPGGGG

GST-Hu-p50 = GST-Hu-p50 (Homo sapiens, UniProt P19838 7-356)
Sequence of GST-Hu-p50 (P19838 7-356): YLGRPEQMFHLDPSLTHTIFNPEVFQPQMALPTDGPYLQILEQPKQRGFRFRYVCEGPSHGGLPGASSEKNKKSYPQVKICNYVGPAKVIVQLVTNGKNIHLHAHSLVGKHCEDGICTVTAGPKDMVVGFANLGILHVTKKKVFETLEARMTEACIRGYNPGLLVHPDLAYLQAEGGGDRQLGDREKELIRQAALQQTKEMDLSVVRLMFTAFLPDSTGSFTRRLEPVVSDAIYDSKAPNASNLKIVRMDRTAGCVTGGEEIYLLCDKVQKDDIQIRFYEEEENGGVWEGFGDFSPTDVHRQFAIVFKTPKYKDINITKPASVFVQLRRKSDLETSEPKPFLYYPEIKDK

Sequence	binding signal (GST-Ap-NF-kB RHD) [z-score]	binding signal [1] [z-score]	binding signal [2] [z-score]	binding signal (GST-Co-NF-kB) [z-score]	binding signal (GST-Dm-Relish) [z-score]	binding signal (GST-Aq-NF-kB) [z-score]	binding signal (GST-Hu-p50) [z-score]
CCGATTAACATCAAGGGGGGTAATGATGTTAATCGGGTCTTGATTCGCTTGACGCTGCTG	4.04	4.87	4.3	5.42	3.36	4.75	3.62
CCGATTAACATCAGGGACGTCCCTGATGTTAATCGGGTCTTGATTCGCTTGACGCTGCTG	7.37	7.13	4.26	1.08	6.25	8.52	4.54
CCGATTAACATCAAAAATCCCACTGATGTTAATCGGGTCTTGATTCGCTTGACGCTGCTG	3.51	3.55	2.95	1.65	7.7	3.87	3.73
CCGATTAACATCACAAACCCCCCTGATGTTAATCGGGTCTTGATTCGCTTGACGCTGCTG	6.66	4.96	6.4	3.99	7.41	5.34	6.08
CCGATTAACATCAATGCCCCCCCTGATGTTAATCGGGTCTTGATTCGCTTGACGCTGCTG	5.2	2.82	3.53	5.03	4.02	4.04	4.02
CCGATTAACATCACGGGGAATTATGATGTTAATCGGGTCTTGATTCGCTTGACGCTGCTG	7.23	8.96	9.51	8.2	6.78	6.42	6.24
CCGATTAACATCAGGGAATACCCTGATGTTAATCGGGTCTTGATTCGCTTGACGCTGCTG	8.89	11.2	8.44	3.79	9.63	10.2	6.01
CCGATTAACATCAGGGAATCACCTGATGTTAATCGGGTCTTGATTCGCTTGACGCTGCTG	6.2	6.62	6.17	2.45	10.3	6.99	5.35
CCGATTAACATCACGGGGGATTATGATGTTAATCGGGTCTTGATTCGCTTGACGCTGCTG	7.59	6.57	7	6.84	6.41	5.87	6.67
CCGATTAACATCAAAATTACCCCTGATGTTAATCGGGTCTTGATTCGCTTGACGCTGCTG	4.94	6.27	7.21	7.33	5.24	6.34	5.3
CCGATTAACATCAAAACTTCCCCTGATGTTAATCGGGTCTTGATTCGCTTGACGCTGCTG	8.71	10.4	12.1	9.44	8.98	8.18	7.33
CCGATTAACATCAAGTTTCCCCCTGATGTTAATCGGGTCTTGATTCGCTTGACGCTGCTG	8.07	8.22	11.2	11.4	4.83	6.51	7.11
